# Screening results from PubChem.
# IL-2 act – qHTS of IL-2 Activators; IL-2 activation reporter assay, cell-based qHTS; stimulated with anti-CD3/CD4/CD28 beads; in transgenic mouse T cells; activation, % (series mostly up to about 46 µM); actives 0.065% (n = 360,000); AID 652025, 2013; in the data active means activation above about 50%; inconclusive means mostly about 30% to 49%; further: 0% is about no effect
#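 Readout is EGFP and DsRed signal by fluorescent plate cytometry after 18 h at 37 degrees C. Transgenic mouse T cells (750/well) received compound for 60 min before bead stimulation (anti-CD3, anti-CD4, anti-CD28); memory T cells served as non-tolerant control.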
# Nrf2 activator – qHTS of Nrf2 Activators | AREc32 ARE-luciferase reporter (MCF7-derived line), luminescence, 24 h | Potency, µM (highest dose often 46.1 µM), for the others: top-dose activation, hits mostly activators | actives 0.31% (n = 410,000); further: potency means the concentration at half of the fitted maximal effect; % of control where 0% means no effect; nearly all actives have a fitted effect of over 65% in size
#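 Luciferase luminescence (Steady-Glo, 30 min at room temperature) served as the read-out of ARE activation in AREc32 cells treated with compounds for 24 hr at 37 deg C.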
# BRCA1 expr up – qHTS Assay to Identify Small Molecule Activators of BRCA1 Expression; MCF7-BRCA1-FFLuc reporter, luminescence, 48 h; response scale: scaled: vehicle 0%, 10 µM genistein 100%; Potency, µM (titrated, usually from 46.1 µM), for inactives: at the highest dose activation, hits mostly activators; actives 1.1% (n = 380,000); AID 624202, 2012; further: potency means the concentration at half of the fitted maximal effect; nearly all actives have a fitted effect of over 80% in size
#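 Luminescence from a BRCA1-driven firefly luciferase in MCF7 cells was the read-out, taken 15 min after substrate addition following 48 h compound exposure at 37 °C. Data were normalized to a 10 microM genistein control and DMSO vehicle.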
# ELG1 DNA repair – qHTS screen for small molecules that inhibit ELG1-dependent DNA repair in human embryonic kidney (HEK293T) cells expressing luciferase-tagged ELG1; AID 504467, 2011; Potency, µM (series often up to 46.1 µM), for inactives: at the top dose activity change, negative = inhibition, hits mostly inhibitors; HEK293T ELG1-luciferase reporter, luminescence, 16 h; DNA damage induced by 5-fluorouridine; actives 2.3% (n = 330,000); further: potency means the concentration at half of the fitted maximal effect; on the % scale 0 is the no-effect control and ±100 the full control effect; nearly all actives have a fitted effect of over 55% in size
#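 Overnight (16 hr) co-exposure of 2,000 cells/well to 5-fluorouridine and compound at 37 °C preceded detection. Luciferase was quantified via ONE-Glo luminescence; loss of signal denotes inhibition.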
# Starred values were filed as active, the others as inactive; u = inconclusive; x = no result shown. This is a sample that favours compounds with a hit; in the whole collection about 3.1% have one here. Unless noted, the call rests on the fitted dose curve; in most records, active means well fitted curve in the direction sought with a large enough effect; inconclusive means small, poorly fitted or top-dose-only effect, or another doubt; inactive means no such curve, though single readings can be large; an effect the other way counts as inactive or inconclusive.
SMILES,IL-2 act,Nrf2 activator,BRCA1 expr up,ELG1 DNA repair
CCN(CC)C(=O)Cn1ncc2c([nH]c3ccc(C)cc32)c1=O,x,-0.3%,x,x
COc1ccc(-c2noc(CC(=O)N(C)c3cccc(C)c3)n2)cc1,x,0.4%,x,x
O=C(COc1ccc(S(=O)(=O)NC2CCCCC2)cc1)Nc1ccc(C(F)(F)F)cc1,x,-0.2%,x,x
COc1cccc(-n2sc3c(c2=S)-c2cc(OC)ccc2NC3(C)C)c1,-3.1,-0.7%,-86.0%,u
S=c1[nH]nc(SCc2ccccc2)c2[nH]cnc12,-0.4,2.4%,3.55µM*,x
Cc1oc2ccc(O)c(CN3CCCCCC3)c2c1C(=O)Nc1cccc(C(F)(F)F)c1,x,-3.9%,x,x
O=C(Nc1cccc2cccnc12)OCc1ccccc1,x,x,-8.0%,x
c1ccc(OCCSc2ncnc3nc[nH]c23)cc1,0.5,2.9%,8.91µM*,x
COC(=O)[C@@H](C)NC(=O)c1ccc2oc(CCc3ccccc3)nc2c1,0.2,3.0%,11.2µM*,u
COc1ccccc1N(C)S(=O)(=O)c1ccc(C(=O)Nc2ccncc2)cc1,-2.9,-0.4%,-33.1%,11.6µM*
CCc1ccc2oc(-c3cc(N)ccc3O)nc2c1,0.6,4.47µM*,14.5%,u
Clc1ccc(CSc2ccc(-c3ccco3)nn2)cc1,1.9,4.2%,12.6µM*,u
CCOC(=O)c1[nH]c2ccccc2c1NC(=O)c1ccc(Br)o1,-3.5,4.4%,-65.7%,23.1µM*
C(=N\N(c1ccccc1)c1ccccc1)/c1ccc2c(c1)OCO2,-3.4,-0.2%,-1.7%,-4.7%
CC(=C/c1ccccc1)/C=N/NC(=O)c1cnccn1,-0.6,-0.1%,u,u
O=C(NC(=S)Nc1ccc2c(c1)OCO2)c1ccccc1,-0.2,3.0%,u,u
Fc1ccc(N/N=C2/CC(c3ccccc3)Oc3ccccc32)c(F)c1 (stereo unspecified),-0.8,12.6µM*,-4.4%,u
O=C(N/N=C/C(Cl)=C/c1ccccc1)c1cnccn1,-0.4,11.2µM*,33.2%,u
C=CC[C@@H]1C=C[C@H](O/N=C/c2ccc(C(=O)N3[C@H](c4ccc(C)cc4)[C@@H](C)CC[C@H]3C(=O)OC)cc2)[C@@H](CO)O1,x,x,x,18.4µM*
O=C(Nc1ccc(NC(=O)C2CC2)cc1)c1cccs1,-1.6,0.2%,10µM*,u
O=S(=O)(O)c1cc(O)c2c(O)c(N=Nc3cc(Cl)ccc3O)c(S(=O)(=O)O)cc2c1,-0.2,-1.2%,-43.7%,u
COc1ccc(C(=O)N/N=C/c2ccc(OC)c(CN3CCN(c4ccc(F)cc4)CC3)c2)cc1,2.7,1.2%,-6.8%,20.6µM*
O=C(Nc1nccs1)OCc1ccccc1,-0.8,8.3%,14.1µM*,x
COc1ccccc1NS(=O)(=O)c1cc(NC(=O)CCc2nc3ccccc3c(=O)[nH]2)ccc1C,-0.2,5.1%,-44.2%,13µM*
COc1cc(-c2nc(C(N)=O)c3c(n2)n(-c2cccc(C)c2)c(=O)n3C)cc(OC)c1OC,x,0.3%,0.3%,x
SMILES,IL-2 act,Nrf2 activator,BRCA1 expr up,ELG1 DNA repair
O=C(N/N=C/c1cccc(O)c1)c1cc(-c2ccccc2)nc2ccccc12,0.3,0.0%,-2.4%,u
CC1CCCCN1C(=O)Cn1c(=O)n(-c2ccc(Cl)cc2)c(=O)c2c3c(sc21)CCC3 (stereo unspecified),x,-0.5%,0.0%,x
CCN(CC(=O)Nc1sc2c(c1C#N)CCCC2)Cc1nc2ccccc2c(=O)[nH]1,-0.1,3.3%,-17.4%,14.6µM*
COc1cc(-c2cc(C(=O)Nc3c(Cl)cc(Cl)cc3Cl)c3ccccc3n2)cc(OC)c1OC,1.2,-0.2%,-42.6%,5.17µM*
Cc1ccc(Cl)cc1-n1ncc2c(Nc3ccc4c(c3)OCCO4)ncnc21,x,-0.8%,x,x
COc1ccc(C(=O)Nc2ccc(N3CCCC3)cc2)cc1Br,1.1,3.2%,u,26.1%
O=C(CSc1cn(CCNC(=O)c2cccc(C(F)(F)F)c2)c2ccccc12)Nc1ccc2c(c1)OCCO2,x,-0.7%,-24.2%,x
Cc1ccc(NC(=O)C2CCCN(c3ncnc4c3nc3n4CCCCC3)C2)c(Br)c1 (stereo unspecified),x,-1.1%,x,x
O=C(CSc1ccccc1C(=O)O)c1ccc(Cl)cc1,-0.4,2.0%,10µM*,u
O=C(NC(=S)Nc1cccc(NC(=S)NC(=O)c2ccco2)n1)c1ccco1,1.4,6.31µM*,0.0%,13.6%
